# Experimental data from PubChem BioAssay AID488984 (The Scripps Research Institute Molecular Screening Center, 2010).
# A number with no mark means an inactive call. Calls of active or inactive are those of the source. Rule as the data show it: active = inhibition above about 55%; inactive = the rest.
# Tested on: SARS coronavirus 3C-like protease (3CLpro, nsp5)
# Assay: blockers of SARS 3CLpro activity – biochemical, fluorescence, set 2, late-stage follow-up (AID 488984)
# Conditions: recombinant 3CLpro, fluorogenic peptide cleavage; at 100 µM; stronger effect = higher value
row,SMILES,inhibition
1,CC(C)(C)NC(=O)C(c1ccsc1)N(C(=O)c1cccc2c1CCCC2)c1ccc(F)cc1 (configuration not stated),14.4%
2,CC(C)(C)NC(=O)C(c1cccnc1)N(C(=O)Cc1c[nH]c2ccccc12)c1ccc(OCF)cc1 (configuration not stated),11.5%
3,CC(C)(C)NC(=O)C(c1cccnc1)N(C(=O)c1cccc2c1CCCC2)c1ccc(F)cc1 (configuration not stated),12%
4,CC(C)(C)NC(=O)C(c1cccnc1)N(C(=O)c1ccc(C(F)(F)F)nc1)C1CC1 (configuration not stated),5.34%
5,CC(C)(C)NC(=O)C(c1ccsc1)N(C(=O)c1ccc(C#N)cc1)c1ccc(OCF)cc1 (configuration not stated),17.8%
6,CC(C)(C)NC(=O)C(c1ccsc1)N(C(=O)Cc1cccc2ccccc12)c1ccc(C(C)(C)C)cc1 (configuration not stated),22.3%
7,CC(C)(C)NC(=O)C(c1ccsc1)N(C(=O)Cc1cccnc1)c1ccc(OCF)cc1 (configuration not stated),56.1% (active)
8,CC(C)c1ccc(N(C(=O)Cc2cccnc2)C(C(=O)NC(C)(C)C)c2ccsc2)cc1 (configuration not stated),7.95%
9,CC(C)c1ccc(N(C(=O)c2ccc(C(F)(F)F)nc2)C(C(=O)NC(C)(C)C)c2cccnc2)cc1 (configuration not stated),-15.3%
10,CC(=O)Nc1ccc(N(C(=O)Cn2nnc3ccccc32)C(C(=O)NC(C)(C)C)c2ccsc2)cc1 (configuration not stated),94.8% (active)
11,CC(C)(C)NC(=O)C(c1ccsc1)N(C(=O)c1n[nH]c2ccccc12)c1ccc(C(C)(C)C)cc1 (configuration not stated),17.9%
12,CC(C)c1ccc(N(C(=O)c2ccc(C#N)cc2)C(C(=O)NC(C)(C)C)c2ccsc2)cc1 (configuration not stated),-5.45%
13,CC(C)(C)NC(=O)C(c1cccnc1)N(C(=O)c1cccc2c1CCCC2)C1CC1 (configuration not stated),8.14%
14,CC(C)c1ccc(N(C(=O)c2n[nH]c3ccccc23)C(C(=O)NC(C)(C)C)c2ccsc2)cc1 (configuration not stated),7.3%
15,CC(C)(C)NC(=O)C(c1cccnc1)N(C(=O)c1ccco1)c1ccc(OC(F)F)cc1 (configuration not stated),45.5%
16,CC(C)(C)NC(=O)C(c1ccsc1)N(C(=O)Cc1cccc2ccccc12)c1ccc(OCF)cc1 (configuration not stated),18.2%
17,CC(C)(C)NC(=O)C(c1cccnc1)N(C(=O)c1n[nH]c2ccccc12)c1ccc(F)cc1 (configuration not stated),9.24%
18,CC(C)(C)NC(=O)C(c1ccsc1)N(C(=O)c1cccc2c1CCCC2)C1CC1 (configuration not stated),34.6%
19,CC(C)(C)NC(=O)C(c1cccnc1)N(C(=O)c1n[nH]c2ccccc12)c1ccc(OC(F)F)cc1 (configuration not stated),24.6%
20,CC(C)c1ccc(N(C(=O)Cc2cccc3ccccc23)C(C(=O)NC(C)(C)C)c2cccnc2)cc1 (configuration not stated),-1.29%
21,CC(C)(C)NC(=O)C(c1ccsc1)N(C(=O)c1ccc(C(F)(F)F)nc1)c1ccc(OCF)cc1 (configuration not stated),21.3%
22,Cc1nccn1CC(=O)N(c1ccc(NS(C)(=O)=O)cc1)C(C(=O)NC(C)(C)C)c1ccsc1 (configuration not stated),0.44%
